Test results taken from PubChem BioAssay AID1903 (Southern Research Specialized Biocontainment Screening …, 2009).
Hit rate of the full screen: of about 310,000 compounds, about 1,200 (0.39%) were called active. How the calls were made is not given here. Not all results are given here. Potency and affinity values are given separately.

Target: Large T antigen (Simian virus 40) (UniProt P03070)
Assay: SV40 large T antigen inhibitors, biochemical (AID 1903)
Conditions: SV40 large T antigen ATPase/helicase inhibition assay; at 20 µM; hits give high values

Large T antigen (Simian virus 40), sequence (P03070 whole entry, looked up): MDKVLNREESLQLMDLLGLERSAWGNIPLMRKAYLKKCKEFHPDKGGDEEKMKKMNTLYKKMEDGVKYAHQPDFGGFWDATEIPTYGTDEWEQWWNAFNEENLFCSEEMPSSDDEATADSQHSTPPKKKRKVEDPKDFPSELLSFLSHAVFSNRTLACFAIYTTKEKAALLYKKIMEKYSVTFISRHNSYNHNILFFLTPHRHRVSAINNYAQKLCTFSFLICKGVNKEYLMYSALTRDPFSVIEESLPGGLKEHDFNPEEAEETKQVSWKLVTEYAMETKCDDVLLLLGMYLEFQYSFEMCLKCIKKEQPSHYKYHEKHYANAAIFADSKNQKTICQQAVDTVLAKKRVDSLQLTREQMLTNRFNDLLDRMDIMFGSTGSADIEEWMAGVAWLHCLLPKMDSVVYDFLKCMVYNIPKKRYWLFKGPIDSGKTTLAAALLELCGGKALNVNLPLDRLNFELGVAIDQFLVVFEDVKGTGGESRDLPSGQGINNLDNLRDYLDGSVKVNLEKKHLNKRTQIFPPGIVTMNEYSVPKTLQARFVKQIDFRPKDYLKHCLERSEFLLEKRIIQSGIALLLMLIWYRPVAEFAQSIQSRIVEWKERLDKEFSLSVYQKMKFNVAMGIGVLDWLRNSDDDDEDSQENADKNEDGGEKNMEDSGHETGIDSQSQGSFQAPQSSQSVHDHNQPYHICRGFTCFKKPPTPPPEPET

inhibition, inactive:
O=C1/C(=C/c2ccc(F)cc2)SC(=S)N1CC(=O)N1CCCCC1c1cccnc1 (configuration not stated) 18.2%, CCOC(=O)c1c(C)n(C)c2c(C)cc(O)c(OC(C)=O)c12 1.3%, COC(=O)c1ccc(N)c(CS(=O)(=O)c2ccc(Cl)cc2)c1 -0.68%, OCC1(Cc2ccccc2)CCCN(Cc2ccc3c(c2)OCCO3)C1 (configuration not stated) 10.8%, CC(C)n1cnc2cc(NCc3nc4ccccc4n3C)ccc21 20.2%, Cc1ccc(C(=O)Nc2nnc(CC(=O)N/N=C/c3ccc(O)c(O)c3)s2)cc1 19.4%, O=C(CSc1nc2ccccc2o1)N/N=C/c1ccccc1 12.4%, O=C(Cc1nnc(NC(=O)c2ccccc2)s1)N/N=C/c1ccc(O)cc1 17.1%, O=C(CSc1nc2ccccc2o1)N/N=C/c1ccc(C(=O)O)cc1 16.5%, CCN(CC(=O)Nc1c(F)cccc1F)C(=O)/C=C/c1ccc(Br)s1 18.8%, Oc1ccc(-c2cn3c(n2)SCC3)cc1 28.9%, Cc1ccc(-c2cn3c(n2)SCC3)cc1 23.1%, Cc1ccc(C)c(S(=O)(=O)N2CCCCC2CCNC(=O)C(=O)NCc2cccnc2)c1 (configuration not stated) 11.7%, CN(C)CCn1c(COc2ccccc2)nc2ccccc21 27.6%, COc1ccc(N2CCN(C(=S)NCc3ccc(C)cc3)CC2)cc1 5.85%, CCCCCC(=O)NC(NC(=S)Nc1ccc(S(N)(=O)=O)cc1)C(Cl)(Cl)Cl (configuration not stated) 7.24%, O=C(Nc1cccc(N2CCCC2)c1)c1cccs1 7.12%, O=C(Nc1cccc(-n2cnnn2)c1)c1cccs1 6.94%, CN1CCCN(C(=O)CSc2ccccc2)CC1 27.3%, Cc1ccc(/C=C/C(=O)NCc2ccco2)o1 16.3%, O=C1C(=Cc2cccn2-c2ccc(O)cc2)C(=O)c2ccccc21 3.5%, O=C1NC(=S)N/C1=C/c1cccn1-c1ccc([N+](=O)[O-])cc1 5.15%, COc1ccc(N(CC(=O)Nc2ccc(C)cc2C)S(=O)(=O)c2c(C)n[nH]c2C)cc1 17.7%, O=C(COC(=O)c1n[nH]c2ccccc12)Nc1cccc(S(=O)(=O)N2CCOCC2)c1 7.02%, CCOc1ccc(NS(=O)(=O)c2ccc3[nH]c(=O)oc3c2)cc1 1.63%, CCOc1ccc(S(=O)(=O)Nc2ccc(O)c(Sc3ncn[nH]3)c2)cc1 6.38%, O=C(c1ccc(S(=O)(=O)Nc2ccc(F)cc2)cc1)N1CCN(c2ccccn2)CC1 10.4%
